According to PubChem BioAssay (EPA / NIEHS):
Activity calls are given as the source filed them. How the source made its calls: active means hit-call score of the fitted dose curve at least 0.9, where 1 is the maximum; inactive means score below 0.9.

What was measured:
Details in all cases: mRNA level, 48 h; actives raise or lower the signal
[1] = read-out: Peroxisomal acyl-coenzyme A oxidase 1 (ACOX1) gene, ACOX1 (gene 51); experiment: LTEA_HepaRG_ACOX1: Life Technologies and Expression Analysis (LTEA) Assay for Peroxisomal acyl-coenzyme A oxidase 1 (ACOX1) gene using HepaRG (AID 2283467)
Outline: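 HepaRG, 48 h chemical exposure, 8-pt half-log series from 100 uM top, 0.5% DMSO vehicle, duplicates. Readout: ACOX1 mRNA by Fluidigm qRT-PCR, housekeeping-normalized; bidirectional fit vs DMSO baseline.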

[2] = read-out: Alkaline Phosphatase, Placental (ALPP) gene, ALPP (gene 250); experiment: LTEA_HepaRG_ALPP: Life Technologies and Expression Analysis (LTEA) Assay for Alkaline Phosphatase, Placental (ALPP) gene using HepaRG (AID 2283468)
Outline: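 HepaRG cells plated 48 h, then exposed in duplicate for 48 h in serum-free induction medium to 8-point half-log series from 100 uM in 0.5% DMSO. ALPP mRNA by TaqMan qRT-PCR, normalized to ACTB/GAPDH/POLR2A; bidirectional fit versus DMSO.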

[3] = read-out: Bcl-2 (BAD) gene, BAD (gene 572); experiment: LTEA_HepaRG_BAD: Life Technologies and Expression Analysis (LTEA) Assay for Bcl-2 (BAD) gene using HepaRG (AID 2283469)
Outline: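 HepaRG, 48 h exposure, 8-pt half-log curve from 100 uM in 0.5% DMSO, duplicates. Readout: TaqMan qRT-PCR for BAD mRNA, housekeeping-normalised (ACTB/GAPDH/POLR2A); gain or loss fitted against DMSO baseline.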

[4] = read-out: Bcl-2 (BAX) gene, BAX (gene 581); experiment: LTEA_HepaRG_BAX: Life Technologies and Expression Analysis (LTEA) Assay for Bcl-2 (BAX) gene using HepaRG (AID 2283470)
Outline: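 Cells were thawed, plated for 48 h, moved to serum-free induction medium and dosed for 48 h (highest concentration 100 uM, half-log steps, 0.5% DMSO). Total RNA was then analysed for BAX expression by qRT-PCR.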

[5] = read-out: adenosine kinase (ADK) gene, ADK (gene 132); experiment: LTEA_HepaRG_ADK: Life Technologies and Expression Analysis (LTEA) Assay for adenosine kinase (ADK) gene using HepaRG (AID 2283471)
Outline: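 Read-out is ADK transcript level measured by qRT-PCR and normalised to three housekeeping genes. Cells are human HepaRG, dosed for 48 h at up to 100 uM in 0.5% DMSO. Gain or loss of signal is fitted against DMSO controls.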

[6] = read-out: Alpha-fetoprotein (AFP) gene, AFP (gene 174); experiment: LTEA_HepaRG_AFP: Life Technologies and Expression Analysis (LTEA) Assay for Alpha-fetoprotein (AFP) gene using HepaRG (AID 2283472)
Outline: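 Chemicals were tested on differentiated HepaRG cells for 48 hours at eight concentrations up to 100 uM, with 0.5% DMSO as vehicle. AFP expression was then quantified by qRT-PCR and analyzed for gain or loss relative to DMSO.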

BCL2L11 (gene 10018) = experiment: LTEA_HepaRG_BCL2L11: Life Technologies and Expression Analysis (LTEA) Assay for Bcl-2 (BCL2L11) gene using HepaRG (AID 2283473)
Outline: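 Differentiated human HepaRG cells were exposed 48 h in serum-free induction medium to eight half-log concentrations up to 100 uM in 0.5% DMSO, in duplicate. BCL2L11 mRNA was quantified by TaqMan qRT-PCR, normalized to ACTB, GAPDH and POLR2A; induction or repression fitted versus DMSO.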

[7] = read-out: Apolipoprotein A-V (APOA5) gene, APOA5 (gene 116519); experiment: LTEA_HepaRG_APOA5: Life Technologies and Expression Analysis (LTEA) Assay for Apolipoprotein A-V (APOA5) gene using HepaRG (AID 2283474)
Outline: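 Differentiated HepaRG cells in serum-free induction medium, exposed 48 h in duplicate to eight half-log concentrations topping at 100 uM (0.5% DMSO). APOA5 mRNA by Fluidigm TaqMan qRT-PCR, normalized to ACTB, GAPDH and POLR2A; bidirectional fit versus DMSO.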

[8] = read-out: Apoptosis regulator Bcl-2 (Homo sapiens) (UniProt P10415); experiment: LTEA_HepaRG_BCL2: Life Technologies and Expression Analysis (LTEA) Assay for Bcl-2 gene using HepaRG (AID 2283475)
Outline: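 Plated human HepaRG cells are exposed to test chemicals for 48 h across eight concentrations from 100 uM downward in half-log steps (0.5% DMSO). BCL2 expression is then measured by qRT-PCR with housekeeping normalisation and fitted bidirectionally against vehicle.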

Caspase-3 (Homo sapiens) = Caspase-3 (Homo sapiens) (UniProt P42574); experiment: LTEA_HepaRG_CASP3: Life Technologies and Expression Analysis (LTEA) Assay for cysteine-aspartic acid protease (CASP3) using HepaRG (AID 2283477)
Caspase-3 (Homo sapiens), sequence (P42574 whole entry, looked up): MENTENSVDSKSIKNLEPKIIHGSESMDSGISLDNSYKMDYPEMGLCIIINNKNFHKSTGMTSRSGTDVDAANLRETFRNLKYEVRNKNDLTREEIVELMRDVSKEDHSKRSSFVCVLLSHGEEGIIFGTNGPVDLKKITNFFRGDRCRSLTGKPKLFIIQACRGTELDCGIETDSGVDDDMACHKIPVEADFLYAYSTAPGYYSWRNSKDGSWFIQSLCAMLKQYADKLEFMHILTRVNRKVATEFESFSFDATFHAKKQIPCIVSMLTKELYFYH
Outline: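 Differentiated HepaRG cells, plated 48 h, were treated in duplicate in serum-free induction medium for 48 h with eight half-log concentrations up to 100 uM in 0.5% DMSO. CASP3 mRNA measured by qRT-PCR, normalized to ACTB, GAPDH, POLR2A.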

[9] = read-out: Cytochrome P450 (CYP24A1), CYP24A1 (gene 1591); experiment: LTEA_HepaRG_CYP24A1: Life Technologies and Expression Analysis (LTEA) Assay for Cytochrome P450 (CYP24A1) using HepaRG (AID 2283478)
Outline: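 HepaRG cells plated 48 h, then exposed in duplicate in serum-free induction medium for 48 h to 8-point half-log series from 100 uM in 0.5% DMSO. CYP24A1 mRNA by Fluidigm qRT-PCR, normalized to ACTB, GAPDH, POLR2A; bidirectional fit versus DMSO.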

[10] = read-out: Cytochrome P450 (CYP1A2), CYP1A2 (gene 1544); experiment: LTEA_HepaRG_CYP1A2: Life Technologies and Expression Analysis (LTEA) Assay for Cytochrome P450 (CYP1A2) using HepaRG (AID 2283479)
Outline: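 Differentiated human HepaRG cells in serum-free induction medium exposed 48 hours in duplicate to 8 half-log concentrations from 100 uM, 0.5% DMSO. CYP1A2 mRNA quantified by qRT-PCR, normalized to ACTB, GAPDH and POLR2A; bidirectional fitting versus DMSO.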

[11] = read-out: cysteine-aspartic acid protease (CASP8), CASP8 (gene 841); experiment: LTEA_HepaRG_CASP8: Life Technologies and Expression Analysis (LTEA) Assay for cysteine-aspartic acid protease (CASP8) using HepaRG (AID 2283480)
Outline: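 qRT-PCR readout of CASP8 mRNA, normalized to three housekeeping genes, after 48 h chemical exposure of HepaRG cells; 8-point half-log series, top 100 uM, 0.5% DMSO vehicle. Bidirectional curve fitting against DMSO baseline.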

[12] = read-out: Cytochrome P450 (CYP2B6), CYP2B6 (gene 1555); experiment: LTEA_HepaRG_CYP2B6: Life Technologies and Expression Analysis (LTEA) Assay for Cytochrome P450 (CYP2B6) using HepaRG (AID 2283481)
Outline: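 Differentiated human HepaRG cells in serum-free induction medium, dosed in duplicate for 48 h over 8 half-log concentrations topping at 100 uM (0.5% DMSO). CYP2B6 mRNA measured by TaqMan qRT-PCR, normalized to ACTB, GAPDH, POLR2A; bidirectional fit versus DMSO.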

[13] = read-out: Cytochrome P450 2C19 (Homo sapiens) (UniProt P33261); experiment: LTEA_HepaRG_CYP2C19: Life Technologies and Expression Analysis (LTEA) Assay for CYP2C19 using HepaRG (AID 2283482)
Outline: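 Differentiated HepaRG cells in serum-free induction medium exposed 48 h in duplicate, 8 concentrations from 100 uM by half-log steps in 0.5% DMSO. CYP2C19 mRNA measured by TaqMan qRT-PCR, normalized to ACTB, GAPDH, POLR2A. Bidirectional fit versus DMSO.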

CYP2C8 (gene 1558) = experiment: LTEA_HepaRG_CYP2C8: Life Technologies and Expression Analysis (LTEA) Assay for CYP2C8 using HepaRG (AID 2283483)
Outline: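 HepaRG (human liver line), 48 h chemical exposure, 8-pt half-log series from 100 uM, 0.5% DMSO vehicle. Readout: CYP2C8 transcript by qRT-PCR, housekeeping-normalized. Bidirectional fit vs DMSO baseline.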

CYP2C9 (gene 1559) = experiment: LTEA_HepaRG_CYP2C9: Life Technologies and Expression Analysis (LTEA) Assay for CYP2C9 using HepaRG (AID 2283484)
Outline: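 HepaRG, 48 h dosing, 8-pt half-log series, top 100 uM, 0.5% DMSO vehicle. Read-out: CYP2C9 transcript by TaqMan qRT-PCR, housekeeping-normalized (ACTB/GAPDH/POLR2A). Gain or loss fitted vs DMSO baseline.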

CYP2E1 (gene 1571) = experiment: LTEA_HepaRG_CYP2E1: Life Technologies and Expression Analysis (LTEA) Assay for CYP2E1 using HepaRG (AID 2283485)
Outline: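 Readout is qRT-PCR of CYP2E1 mRNA, normalized to three housekeeping genes and fitted bidirectionally against 0.5% DMSO. HepaRG cells were dosed 48 h at eight concentrations, highest 100 uM with half-log dilutions.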

CYP4A11 (gene 1579) = experiment: LTEA_HepaRG_CYP4A11: Life Technologies and Expression Analysis (LTEA) Assay for CYP4A11 using HepaRG (AID 2283486)
Outline: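 Differentiated HepaRG cells, 48 h after plating, exposed in duplicate for 48 h to 8 half-log concentrations up to 100 uM in 0.5% DMSO in serum-free induction medium. CYP4A11 mRNA measured by TaqMan qRT-PCR, normalized to ACTB, GAPDH and POLR2A.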

[14] = read-out: Bcl-2 (BID) gene, BID (gene 637); experiment: LTEA_HepaRG_BID: Life Technologies and Expression Analysis (LTEA) Assay for Bcl-2 (BID) gene using HepaRG (AID 2283476)
Outline: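 Cells are plated, cultured 48 h, switched to serum-free induction medium, then dosed 48 h (100 uM top, half-log steps, 0.5% DMSO). RNA is isolated and BID expression read by qRT-PCR.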

Measured: AC50

Apoptosis regulator Bcl-2 (Homo sapiens), sequence (P10415 whole entry, looked up): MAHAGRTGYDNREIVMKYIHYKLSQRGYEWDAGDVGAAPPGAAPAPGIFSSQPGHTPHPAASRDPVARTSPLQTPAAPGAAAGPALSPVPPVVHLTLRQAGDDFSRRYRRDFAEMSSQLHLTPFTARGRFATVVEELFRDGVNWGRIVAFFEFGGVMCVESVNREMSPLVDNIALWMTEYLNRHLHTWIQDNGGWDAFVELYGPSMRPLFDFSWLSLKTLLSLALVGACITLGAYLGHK
Cytochrome P450 2C19 (Homo sapiens), sequence (P33261 whole entry, looked up): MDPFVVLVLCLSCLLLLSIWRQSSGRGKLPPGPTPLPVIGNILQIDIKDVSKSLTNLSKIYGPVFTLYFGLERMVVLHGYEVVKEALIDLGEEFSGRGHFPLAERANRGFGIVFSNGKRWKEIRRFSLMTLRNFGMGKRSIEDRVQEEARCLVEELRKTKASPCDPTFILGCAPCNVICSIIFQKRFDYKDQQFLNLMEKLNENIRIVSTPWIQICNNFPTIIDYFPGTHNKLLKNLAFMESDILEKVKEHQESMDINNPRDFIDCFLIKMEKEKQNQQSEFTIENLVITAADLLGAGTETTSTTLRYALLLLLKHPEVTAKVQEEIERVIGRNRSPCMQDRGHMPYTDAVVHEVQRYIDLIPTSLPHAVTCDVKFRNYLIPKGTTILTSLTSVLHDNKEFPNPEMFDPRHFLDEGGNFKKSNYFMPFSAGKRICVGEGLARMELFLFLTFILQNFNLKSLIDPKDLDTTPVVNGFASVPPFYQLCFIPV

CCCCCC(=O)O
inactive: [1] | [2] | [3] | [4] | [5] | [6] | BCL2L11 (gene 10018) | [7] | [8] | Caspase-3 (Homo sapiens) | [9] | [11] | [12] | [13] | CYP2C8 (gene 1558) | CYP2C9 (gene 1559) | CYP2E1 (gene 1571) | CYP4A11 (gene 1579)
active: [10] 63.7 µM

c1cc(-c2ccncc2)ccn1
active: [10] 50 µM
inactive: [1] | [2] | [3] | [4] | [5] | [6] | BCL2L11 (gene 10018) | [7] | [8] | Caspase-3 (Homo sapiens) | [9] | [11] | [12] | [13] | CYP2C8 (gene 1558) | CYP2C9 (gene 1559) | CYP2E1 (gene 1571) | CYP4A11 (gene 1579)

CNCc1cc(F)ccc1Oc1ccc(Cl)c(Cl)c1
inactive: [3] | [4] | [5] | [6] | BCL2L11 (gene 10018) | [7] | Caspase-3 (Homo sapiens) | [10] | [11] | CYP2C8 (gene 1558)
active: [1] 74.2 µM | [2] 81.8 µM | [8] 88.3 µM | [13] 94 µM | CYP2C9 (gene 1559) 92.6 µM | CYP2E1 (gene 1571) 73.8 µM | CYP4A11 (gene 1579) 75.5 µM

CC1=C(/C=C/C(C)=C/C=C/C(C)=C/CO)C(C)(C)CCC1
inactive: [1] | [3] | [4] | [5] | [6] | BCL2L11 (gene 10018) | [8] | [14] | Caspase-3 (Homo sapiens) | [9] | [10] | [11] | CYP2C9 (gene 1559)
active: [7] 52.2 µM | [12] 26.7 µM | [13] 43.5 µM | CYP2C8 (gene 1558) 52.2 µM | CYP2E1 (gene 1571) 52.2 µM | CYP4A11 (gene 1579) 15.5 µM

O=C(N[C@@H](Cc1ccccc1)[C@@H](O)C(=O)N1C[C@@H](O)[C@@H](O)C1)c1cc2cc(Cl)ccc2[nH]1
inactive: [1] | [3] | [4] | [5] | [6] | BCL2L11 (gene 10018) | [7] | [8] | [14] | Caspase-3 (Homo sapiens) | [9] | [11] | CYP2C8 (gene 1558) | CYP2E1 (gene 1571)
active: [10] 74.1 µM | [13] 4.24 µM | CYP2C9 (gene 1559) 12.5 µM | CYP4A11 (gene 1579) 89.9 µM

CN[C@H]1CC[C@@H](c2ccc(Cl)c(Cl)c2)c2ccc(S(N)(=O)=O)cc21
inactive: [3] | [5] | BCL2L11 (gene 10018) | [7] | [8] | Caspase-3 (Homo sapiens) | [9] | [10] | [11] | [13] | CYP2C8 (gene 1558)
active: [1] 12.2 µM | [2] 5.79 µM | [4] 82.6 µM | [6] 23.8 µM | CYP2C9 (gene 1559) 34.1 µM | CYP2E1 (gene 1571) 13 µM | CYP4A11 (gene 1579) 21.4 µM

COc1ccc(S(=O)(=O)N2C(=O)[C@@](c3ccccc3OC)(N3C[C@H](O)C[C@H]3C(=O)N(C)C)c3cc(Cl)ccc32)c(OC)c1
inactive: [3] | [14] | [9] | [11]
active: [1] 17.6 µM | [4] 19 µM | [5] 12.1 µM | [6] 29.4 µM | BCL2L11 (gene 10018) 63.4 µM | [7] 38.5 µM | [8] 50 µM | Caspase-3 (Homo sapiens) 12.2 µM | [10] 22.2 µM | [12] 28.9 µM | [13] 21.5 µM | CYP2C8 (gene 1558) 23 µM | CYP2C9 (gene 1559) 20.5 µM | CYP2E1 (gene 1571) 33.6 µM | CYP4A11 (gene 1579) 26.6 µM
